WNV protease inh: blocks West Nile virus NS2B-NS3 protease activity; 65,000 tested, 0.18% active; WNV NS2B-NS3 protease, fluorogenic substrate Ex360/Em465; active compounds read low; P06935; z-score (concentration not given with the values); in the data active = z-score below about -3
CatS inh: blocks human cathepsin S protease activity; P25774; recombinant cathepsin S, AMC dipeptide fluorescence, pooled mixtures; inhibition, %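 (tested at 5 µM per compound within 10-compound mixtures)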; 62,000 tested, 0.06% active; in the data active = inhibition above about 32%, passing the limit was not always enough
CatL block: inhibitors of human cathepsin L; P07711; purified cathepsin L, fluorogenic substrate, fluorescence; inhibition, %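 (tested at 10 µM)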; 58,000 tested, 0.17% active; in the data active = inhibition above about 45%
Target sequence (P07711 114-288 limits assumed): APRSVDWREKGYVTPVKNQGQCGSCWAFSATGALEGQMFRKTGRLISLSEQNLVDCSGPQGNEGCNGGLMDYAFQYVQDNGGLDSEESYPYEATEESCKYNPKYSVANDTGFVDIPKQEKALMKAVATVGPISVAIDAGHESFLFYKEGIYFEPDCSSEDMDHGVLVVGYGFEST
Target sequence (P07711 292-333 limits assumed): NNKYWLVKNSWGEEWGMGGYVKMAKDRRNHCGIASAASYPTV
CatB inh: human cathepsin B inhibition; P07858; purified cathepsin B, fluorogenic substrate, fluorescence; inhibition, %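 (tested at 10 µM)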; 63,000 tested, 0.1% active; AID 453; in the data active = inhibition above about 21%
CatB mixtures: inhibitors of human cathepsin B in compound mixtures; Purified cathepsin B, AMC dipeptide fluorescence; 62,000 tested, 0.06% active; inhibition, %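 (ten-compound pools at 5 µM per compound and 50 µM total)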; in the data active = inhibition above about 22%, passing the limit was not always enough
Numbers stand for hits; . = inactive. Rows were chosen to be rich in hits. Some 0.42% of all compounds tested hit in one or more screens of this group.

SMILES | WNV protease inh | CatS inh | CatL block | CatB inh | CatB mixtures
COC(=O)c1[nH]c2ccc(C)cc2c1NC(=O)CN1CCCCC1C (centres undefined) | . | . | . | . | .
O=C(NCCCN1CCN(Cc2ccccc2)CC1)C1CCN(c2nnc(-n3cccc3)s2)CC1 | . | . | 63.8 | . | .
O=C(NCc1ccc(F)cc1)C1CCC(=O)N1CCc1ccccc1 (centres undefined) | . | . | . | 42.2 | .
O=C1CC(c2ccc(Cl)c(Cl)c2)CC(O)=C1C=NCCN1CCNCC1 (centres undefined) | . | . | . | . | .
Nc1ccnc(C(F)(F)F)c1C(=O)c1ccccc1 | . | . | . | . | .
Cc1nnc(SCc2nnc(-c3ccc(Cl)cc3)o2)n1-c1ccccc1 | . | . | . | . | .
Cc1nnc(SCc2nnc(-c3ccccc3Br)o2)n1-c1ccccc1 | . | . | 81.6 | . | .
COc1ccc(N2CCC(CNC(=O)Nc3ccc(C)c(C)c3)C2)cc1 (centres undefined) | . | . | . | 41.4 | .
O=C(NCCCN1CCc2ccccc2C1)C1CCN(c2nnc(-n3cccc3)s2)CC1 | . | . | 78.0 | . | .
COc1ccc(N2CCC(CNC(=O)Nc3ccc(OC)cc3OC)C2)cc1 (centres undefined) | . | . | . | . | .

Screens from PubChem.
